# Experimental data taken from PubChem BioAssay (Tox21).
# Activity calls are given as the source filed them. The call rests on the fitted dose curve.
# Target: Acetylcholinesterase (Homo sapiens) (UniProt P22303)
# Assay: Acetylcholinesterase (AChE) small molecule antagonists: enzyme-based qHTS assay (AID 1347397); further: nearly all actives have a fitted effect of over 55% in size
# Settings: Potency: AChE enzyme activity inhibition; outcome: AChE enzyme activity inhibition; series mostly up to 115 µM; activity change, negative = inhibition: at the top concentration
# In short: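 In this quantitative HTS, compounds from the Tox21 10K collection were preincubated 30 min at ambient temperature with recombinant human AChE dispensed at 50 mU/mL. Hydrolysis of acetylthiocholine was then followed for 10 min by DTNB colour development.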
# On the % scale 0 is the no-effect control and ±100 the full control effect; potency means the concentration at half of the fitted maximal effect.
# Acetylcholinesterase (Homo sapiens), sequence (P22303 whole entry, looked up): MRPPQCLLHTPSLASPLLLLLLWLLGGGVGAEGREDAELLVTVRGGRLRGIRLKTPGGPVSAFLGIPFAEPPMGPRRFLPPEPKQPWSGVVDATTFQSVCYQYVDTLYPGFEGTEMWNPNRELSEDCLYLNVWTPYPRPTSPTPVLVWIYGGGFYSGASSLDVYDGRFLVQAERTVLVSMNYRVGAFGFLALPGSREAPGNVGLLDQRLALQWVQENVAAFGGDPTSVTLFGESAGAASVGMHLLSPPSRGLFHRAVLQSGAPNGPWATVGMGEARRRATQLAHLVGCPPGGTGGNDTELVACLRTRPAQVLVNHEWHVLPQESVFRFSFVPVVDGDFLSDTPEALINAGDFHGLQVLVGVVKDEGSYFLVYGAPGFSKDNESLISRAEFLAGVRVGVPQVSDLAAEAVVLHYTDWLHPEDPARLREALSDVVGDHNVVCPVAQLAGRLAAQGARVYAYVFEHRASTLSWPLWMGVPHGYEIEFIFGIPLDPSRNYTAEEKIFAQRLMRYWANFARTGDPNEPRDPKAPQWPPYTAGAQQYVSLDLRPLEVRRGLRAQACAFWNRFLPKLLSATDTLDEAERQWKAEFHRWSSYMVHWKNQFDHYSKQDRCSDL
SMILES,"activity change, negative = inhibition",Potency
CCC(=O)OC/C=C(\C)CCC=C(C)C,0.29% (inactive),
COC(=O)CC(C)=O,-0.275% (inactive),
CCOC(=O)CS,5.84% (inactive),
O=C(O)c1c(Cl)cccc1Cl,-0.508% (inactive),
Cc1ccccc1N=Nc1ccc(N=Nc2c(O)ccc3ccccc23)c(C)c1,0.135% [at 53 µM] (inactive),
CNC(C)=O,0.604% (inactive),
CNC(=O)C(c1ccccc1)c1ccccc1,-0.129% (inactive),
CC(=O)c1ccccc1N,1.9% (inactive),
CCCCCCCOC(=O)c1ccccc1C(=O)OCCCCCCC,-6.26% (inactive),
CCCCCCCCC(=O)Cl,0.681% (inactive),
CCCCCCOc1ccc(N)cc1,-0.199% (inactive),
CN1CCN(CC(=O)N2c3ccccc3C(=O)Nc3cccnc32)CC1,0.584% [at 10.5 µM] (inactive),
COCCOCCOCCOCCOC,0.196% (inactive),
CC(COc1ccccc1)NC(C)C(O)c1ccc(O)cc1 (stereo not given),-0.79% [at 53 µM] (inactive),
Nc1ccc(NCCO)c([N+](=O)[O-])c1,,71 µM (active)
[K+],1.85% (inactive),
O=C1CCCN1C1CCCCC1,-4.21% (inactive),
CC(C)(C)c1ccc(OCC2CO2)cc1 (stereo not given),-0.137% (inactive),
O=C1N(c2ccccc2)c2ccccc2C1(Cc1ccncc1)Cc1ccncc1,2.87% [at 53 µM] (inactive),
COC(=O)c1cc(C(=O)OC)cc(S(=O)(=O)O)c1,-0.277% (inactive),

SMILES,"activity change, negative = inhibition",Potency
Nc1nc(Cl)nc2c1ncn2[C@@H]1O[C@H](CO)[C@@H](O)[C@@H]1F,0% [at 53 µM] (inactive),
O=C(O)[C@@H]1[C@H]2C[C@H]3c4[nH]c5ccccc5c4CCN3C[C@@H]2CC[C@@H]1O,0.139% [at 53 µM] (inactive),
N#CC1(N)CCCCC1,-1.94% (inactive),
COCCO,-0.0205% (inactive),
COc1ccc(-c2ccc3cc(C(=O)O)ccc3c2)cc1C12CC3CC(CC(C3)C1)C2,0.139% [at 53 µM] (inactive),
CC(C)(O)c1ccc(CNC(=O)c2cccnc2Oc2ccc(F)cc2)cc1,0.527% (inactive),
O=C(Nc1ccc([N+](=O)[O-])cc1)Nc1ccc([N+](=O)[O-])cc1,0.693% [at 53 µM] (inactive),
C/C=C/C=C/C=O,1.91% (inactive),
C=CC(=O)OCCn1c(=O)n(CCOC(=O)C=C)c(=O)n(CCOC(=O)C=C)c1=O,-1.28% (inactive),
CCC(=O)CC,-0.0094% (inactive),
CCCCC,0.136% (inactive),
Cc1oc2c(NC(=O)c3c(Cl)cccc3Cl)cccc2c1C(C)(C)O,-2.34% (inactive),
Clc1ccc2n[nH]nc2c1,-2.2% (inactive),
CCCCOC(=O)CCCCCCCC(=O)OCCCC,3.84% (inactive),
CCCCCCCCCCCCCCCC(=O)OC/C=C(C)/C=C/C=C(C)/C=C/C1=C(C)CCCC1(C)C,-1.25% (inactive),
CCCCCOc1ccccc1/C(=C\SC)n1ccnc1,2.08% [at 53 µM] (inactive),
Nc1ccc2ccccc2c1S(=O)(=O)O,-0.409% (inactive),
Nc1c(Br)cc([N+](=O)[O-])cc1Br,4.33% (inactive),
Cc1ccc(C(C)NC(=O)[C@@H](NC(=O)OC(C)C)C(C)C)cc1 (stereo not given in full),0% (inactive),
C=CC(C)(O)CCCC(C)CCCC(C)CCCC(C)C (stereo not given),-0.136% (inactive),
